HIV RNase H inh-1 = blocks HIV-1 RNase H cleavage of RNA/DNA duplex | P04585 | RT-RNase H RNA/DNA duplex cleavage, fluorescence | hit rate 1.9% among 65,000 | inhibition, % at 10 µM; in the data active = inhibition above about 50%
HIV RNase H inh-2 = confirmation of HIV-1 reverse transcriptase RNase H inhibitors; AID 651; Recombinant RT RNase H, fluorescent RNA/DNA duplex cleavage; hit rate 39% among 1,000; inhibition, % at 10 µM; shares compounds with HIV RNase H inh-1; in the data active = inhibition above about 48%; inconclusive = no clear call, values can overlap the other calls
* hit, by the source's call; ? = inconclusive. Shown is part of a subset that was picked to be rich in hits.

SMILES	HIV RNase H inh-1	others
CCCn1c2c(c(O)c(C(=O)Nc3ncccc3C)c1=O)CCCC2	-10.5
CCOC(=O)C1=C(CSc2nncn2C)NC(=O)NC1c1cc(OCC)ccc1OCC (stereo not given)	6.0
CC1(C)NC(=O)N(CNc2cc(Cl)ccc2Cl)C1=O	-67.5
Cc1ccc(C2CC(=O)N3CN(Cc4ccco4)CSC3=C2C#N)cc1 (stereo not given)	25.6
Cc1cc(=O)n2nc(N3CCCC3C(=O)NCCCN3CCCCC3)sc2n1 (stereo not given)	-13.9
O=C1C2CC=CCC2C(=O)N1c1ccc(Cc2ccncc2)cc1 (stereo not given)	-3.4
CC(C)Cc1nnc(NS(=O)(=O)c2ccc(Cl)cc2)s1	-3.1
Cn1c(=O)c2c(SCc3ccccc3)nc(-c3ccco3)nc2n(C)c1=O	51.5*	HIV RNase H inh-2=13.3
CCCNC(=O)NC(C(=O)OC)C12CC3CC(CC(C3)C1)C2 (stereo not given)	1.7
Cc1ccc(C2C(C#N)=C(N)Oc3nc(-c4ccccc4)[nH]c32)o1 (stereo not given)	-7.5
CCn1c(SCC(=O)Nc2ccc3c(c2)c2ccccc2n3CC)nnc1-c1ccco1	100.2*	HIV RNase H inh-2=10.9
O=C(CSc1nnnn1C1CCCCC1)N1CCCC1	-5.3
CCCc1nnc(NC(=O)Cn2c(=O)sc3ccccc32)s1	76.5*	HIV RNase H inh-2=17.8
Nn1c(SCC(=O)NC2CCCc3ccccc32)nnc1-c1cccs1 (stereo not given)	-25.1
CC1(C)Oc2ccc(C(=O)NC3CCCC3)cc2N(CC(=O)NC2CCCCC2)C1=O	72.9*	HIV RNase H inh-2=47.7
Cc1cc(C)n(-c2nc3c(c(=O)n(C)c(=O)n3C)n2Cc2cccc(Br)c2)n1	-8.6
COC(=O)c1ccc(NC(=O)C2CCCN2S(=O)(=O)c2ccc(F)cc2)cc1 (stereo not given)	-31.0
CC(=O)c1c(C)[nH]c(C(=O)OCCCCN2C(=O)c3ccccc3C2=O)c1C	-47.2
CC1CC(c2ccccc2)n2nc(NC(=O)c3ccco3)nc2N1 (stereo not given)	-1.7
CCCC(=O)Nc1ccc(N2CCN(CC)CC2)c(Cl)c1	80.8*	HIV RNase H inh-2=6.7
C/C=C/c1ccc(Oc2nnnn2-c2ccc(C(N)=O)cc2)c(OC)c1	-30.1
Cc1cccnc1NC(=O)c1c(O)c2cccc3c2n(c1=O)CCC3	-4.9
COC(=O)c1cc(NS(=O)(=O)c2ccc3c(c2)CCC(=O)N3)cc(C(=O)OC)c1	-8.6
O=c1/c(=C\c2cccn2-c2ccccc2)sc2nc3ccccc3n12	89.4*	HIV RNase H inh-2=60.7*
N#Cc1ccsc1NC(=O)CSc1ncnc2ccccc12	26.5
SMILES	HIV RNase H inh-1	others
CSc1ncccc1C(=O)OCC(=O)Nc1cc(C(F)(F)F)ccc1N1CCOCC1	0.9
Cc1ccc(C2C(C#N)=C(N)Oc3cc4c(cc32)OCO4)cc1 (stereo not given)	-18.0
O=C1Nc2ccccc2C(O)(C(=O)NC2CC2)N1c1ccc(Cl)c(Cl)c1 (stereo not given)	3.8
C1=C(c2ccc(-c3ccccc3)cc2)Nc2ncnn2C1c1ccco1 (stereo not given)	89.7*	HIV RNase H inh-2=51.7*
O=c1cc(-c2c(F)c(F)c(F)c(F)c2F)oc2c(F)c(F)c(F)c(F)c12	-6.1
COc1ccc(CNC(=O)c2c(O)c3cccc4c3n(c2=O)CCC4)cc1OC	-47.3
NC(=O)c1ccccc1NS(=O)(=O)Cc1ccccc1	7.6
O=C(O)C(O)c1ccco1 (stereo not given)	57.3*	HIV RNase H inh-2=48.1
COc1ccc2oc(C(=O)C3CC3)c(NC(=O)CCCN3C(=O)c4ccccc4C3=O)c2c1	25.9
Oc1ccc(C=Nc2ccc3ncccc3c2)c(O)c1	53.1*	HIV RNase H inh-2=42.7
N#CC(c1nc2ccccc2nc1N1CCCC1)S(=O)(=O)c1cccs1 (stereo not given)	1.0
CC(C)C12CN3CC(C(C)C)(CN(C1)C3c1ccccc1)C2O (stereo not given)	14.9
O=C(/C=N/O)NCCN1CCCCC1	71.5*	HIV RNase H inh-2=23.2
C=CCn1c(SCC2=C(C(=O)OCC)C(C)NC(=O)N2)nnc1C1CCCCC1 (stereo not given)	0.2
CCCCCCn1c(SCC(C)C)nc2c1c(=O)[nH]c(=O)n2C	7.9
NC(=O)c1c(NC(=O)C2CCCO2)sc2c1CCC2 (stereo not given)	0.2
CCOC(=O)N1CCN(c2cc(C)c(C(C)=O)cc2F)CC1	-6.9
CCOc1ccc(-c2ncncc2-c2ccc(OC)cc2)c(O)c1	-1.7
COc1ccc(OC)c(NC(=O)C(CC(=O)O)NCc2ccco2)c1 (stereo not given)	6.6
O=c1[nH]c(=O)n(CCC2=CCCCC2)c(O)c1C=NCCN1CCNCC1	14.0
COc1cccc(C(=O)CSc2nnc(CNS(C)(=O)=O)n2-c2ccc(C)cc2)c1	-1.0
CCn1ncc(C2=NOC(C(=O)Nc3c(C)n(C)n(-c4ccccc4)c3=O)C2)c1C (stereo not given)	-9.2
COc1ccc(N2CCN(C(=O)CCNS(=O)(=O)c3ccc(Br)s3)CC2)cc1	-24.7
CCOC(=O)c1[nH]c2ccccc2c1N=CN(CC)CC	-1.5
Cc1ccc2[nH]c(=O)c(C(c3nnnn3CCc3ccccc3)N3CCOCC3)cc2c1 (stereo not given)	-1.7
SMILES	HIV RNase H inh-1	others
COc1ccc(CCn2c(SCC(=O)Nc3cc(C)on3)nc3ccccc3c2=O)cc1OC	-0.2
Cc1cc(C)n2c(SC/C(O)=C(\C#N)c3nc4ccccc4[nH]3)nnc2n1	83.0*	HIV RNase H inh-2=?
NS(=O)(=O)c1ccc(NC(=O)COC(=O)CCNC(=O)NC23CC4CC(CC(C4)C2)C3)cc1	4.7
CCOc1ccccc1CN(Cc1ccco1)S(=O)(=O)c1ccc(-n2cnnn2)c(OC)c1	-21.0
CC(C)c1ccc2oc(-c3ccc(N)cc3)nc2c1	-5.3
COc1cccc(C(c2sc3ncnn3c2O)N2CCN(C(=O)c3ccco3)CC2)c1 (stereo not given)	-13.7
O=S(=O)(Cc1ccccc1)N1CCN(Cc2ccc3c(c2)OCO3)CC1	-21.8
COc1ccc(S(=O)(=O)Nc2ccc(S(=O)(=O)Nc3nc(C)cc(C)n3)cc2)cc1OC	-2.0
COc1nc(C)ccc1-c1noc(-c2ccncc2)n1	-26.6
CCCOc1ccc([C@@H]2C3CN(C(=O)OCC)CC=C3C(C#N)=C(N)C2(C#N)C#N)cc1OC (stereo not given in full)	70.4*	HIV RNase H inh-2=19.3
CCOC(=O)C1=C(N)OC2=C(C(=O)CC(C)(C)C2)C1c1ccco1 (stereo not given)	-5.1
Cc1ccc(N(CC(N)=O)C2SC(=O)N(Cc3ccccc3)C2=O)cc1 (stereo not given)	63.4*	HIV RNase H inh-2=41.2
COc1ccc(C(c2nnnn2C(C)(C)C)N2CCN(c3nc4ccccc4s3)CC2)cc1 (stereo not given)	-4.3
O=C(c1nn2c(C(F)(F)F)cc(-c3ccco3)nc2c1Br)N1CCCc2ccccc21	15.0
COc1cccc2c1OC1(C)CC2/C(=C(\C)O)C(=O)N1 (stereo not given)	0.4
COc1ccc(-n2c3c(cc(C(=O)Nc4ccc5c(c4)C(=O)NC5=O)c2=O)C(=O)CCC3)cc1	-2.5
O=C(CN(Cc1ccccc1)C(=O)c1ccco1)NCc1ccc(F)cc1	-4.5
CCOC(=O)Nc1sc(C)nc1-c1ccccc1	-0.5
O=c1c2cc(N3CCOCC3)ccc2[nH]c(=S)n1CCCN1CCCCCC1	4.9
O=C1CC(c2ccco2)Cc2nc(Nc3nc(-c4ccccc4)c4ccccc4n3)ncc21 (stereo not given)	73.5*	HIV RNase H inh-2=66.3*
CCc1nnc(NC2=NCCC2)s1	2.7
O=C(CSc1nnc2scc(-c3ccccc3)n12)NCC1CCCO1 (stereo not given)	-25.4
COc1ccc(OC)c(S(=O)(=O)NCCc2ccccc2)c1	-11.7
CC(C)Cn1c(N)c(C(=O)COC(=O)C2=COCCO2)c(=O)n(C)c1=O	20.1
COc1ccccc1NC(=O)C1=C(C)NC(SCC(=O)c2ccc(C)cc2)=C(C#N)C1c1ccco1 (stereo not given)	58.9*	HIV RNase H inh-2=39.3
CC(=O)N1CCc2cc(S(=O)(=O)NCCC(=O)NC3CCCc4ccccc43)ccc21 (stereo not given)	-1.2
